The values below come from PubChem BioAssay AID504848 (National Center for Advancing Translational Sciences (NCATS), 2011).

The whole screen tested about 2,300 compounds, of which about 1,400 (61%) were called active. About 29% were inconclusive and are not listed. So high a share suggests a set chosen from earlier hits. The list shows a part of the results. Values without a mark were called inactive. Calls come from the whole dose curve; as a rule, active = well fitted inhibition curve with a large enough effect; inconclusive = small, poorly fitted or top-dose-only effect, or effect the other way; inactive = no such curve, though single readings can be large or run the other way.
% is set by controls: 0 for no effect and ±100 for the full control effect; potency is the fitted concentration of half-maximal effect.

The nature of the assay: Confirmation screen for delayed death inhibitors of the malarial parasite plastid, 96 hour incubation. Note: nearly all actives have a fitted effect of over 60% in size. The conditions noted are these: P. falciparum luciferase growth in erythrocytes; series mostly up to 28.7 µM; activity change, negative = inhibition: at the top concentration. An excerpt:
The goal of this screen is to discover new antimalarial compounds that act by inhibiting the development of the apicoplast in the malarial parasite Plasmodium falciparum. The biochemical processes that make this organelle essential for erythrocytic stage parasites are not well understood. However, antibiotics, such as azithromycin and tetracycline, which target the apicoplast translational machinery, have a potent antimalarial effect. […] We have developed a cell-based assay that measures parasite growth based on the expression of an integrated copy of a firefly luciferase reporter. To detect small molecules that cause this "delayed death phenotype, erythrocytes infected with the luciferase-expressing parasites were incubated with compounds for either one or two generations, corresponding to 48 and 96 hours, respectively. Compounds that inhibit parasite growth in the second generation, but not the first, should be enriched in antimalarials that target the apicoplast. Growth inhibition is detected by a decrease in luciferase activity. MLPCN Grant: R21 NS059500 Assay Provider: David Fidock and Eric Ekland, Columbia University Keywords: NIH Roadmap, MLPCN, MLI, MLSMR, qHTS, NCGC, qHTS, malaria, luciferase, viability
Four microliters of culture medium (RPMI 1640 with 0.5% w/v Albumax (GIBCO), 24 mM sodium bicarbonate and 10 ug/mL gentamycin) were dispensed by a Multi-drop Combi into white solid 1536-well plates (Grenier) and 23 nL compound was added by a pin tool. Four microliters of infected erythrocytes (2% hematocrit, 0.1% parasitemia final concentration) in culture medium were dispensed and the plates incubated for 96 hours at 37 C in 5% CO2. Two microliters of luciferase detection reagent was added and luminescence was detected by a ViewLux (PerkinElmer) reader
On to `CC(=O)NC(=S)Nc1ccccc1C(=O)NC1CCCCC1`, for which the Potency is 12.6 µM (active).

`CCCc1c(NC(=O)Nc2ccc(F)cc2)cnn1-c1ccc(Cl)cc1`: the Potency is 10 µM (active).

Consider `Cc1ccc(NC(=O)c2ccc3c(SCC(=O)O)c4c(nc3c2)CCCC4)c(Br)c1`, for which the Potency was 7.94 µM (active).

As for `Cn1cc([N+](=O)[O-])c(C(=O)Nc2nccs2)n1`, the “activity change, negative = inhibition” value is -17.4%.

With `O=C(C1CCC1)N1CCc2cc(S(=O)(=O)NCc3ccco3)ccc21`, the “activity change, negative = inhibition” value is -14.6%.

`COc1ccc(NC(=O)CCCn2nc(C)c3c(C)n(-c4ccccc4)nc3c2=O)cc1`: the Potency is 11.2 µM (active).

In the case of `CC1=Nc2cc(C(=O)N3CCCC3)ccc2Sc2c(C)ccc(C)c21`, the Potency is 3.16 µM (active).

As for `CCCc1cc(=O)n2nc(N3CCC(C(=O)N4CCN(c5ccc(OC)cc5)CC4)CC3)sc2n1`, the Potency was 10 µM (active).

In the case of `O=C1c2ccccc2-n2c1nc1ccccc1c2=O`, the Potency was 0.501 µM (active).

Turning to `COc1ccc(S(=O)(=O)Nc2cccc(-c3ccc(N4CCCCCC4)nn3)c2)c(OC)c1`, the Potency is 11.2 µM (active).

As for `N#Cc1ccccc1S(=O)(=O)N1CCC(C(=O)NCc2ccccc2CN2CCCC2)CC1`, the Potency is 14.1 µM (active).

For the compound `COc1ccc(C2(c3ccc(OC)cc3)NC(=O)N(CC(=O)Nc3ccc(C(N)=O)cc3)C2=O)cc1`, the Potency was 3.98 µM (active).

For `CC(=O)/C(C#N)=C1\NC(=O)C(Cc2ccc(C)c(Cl)c2)S1` (configuration not stated), the Potency is 12.6 µM (active).

With `Cc1ccc(CNS(=O)(=O)c2ccc(C)s2)cc1`, the “activity change, negative = inhibition” value was 25.7%.

In the case of `O=C(CNC(=O)C1CCCCC1)OC(C(=O)c1ccccc1)c1ccccc1` (configuration not stated), the Potency is 15.8 µM (active).

`COc1ccc(NC(=O)c2cccc(NC(=O)c3ccccc3)c2)c(OC)c1`: the Potency is 8.91 µM (active).

In the case of `O=C(CN(c1ccc2c(c1)OCCO2)S(=O)(=O)c1ccccc1)NCc1ccc(Cl)cc1`, the Potency is 12.6 µM (active).

For the compound `CC(=O)Nc1nc2ccccc2n1Cc1ccc(C)cc1`, the Potency was 5.62 µM (active).

With `CC(Oc1ccccc1F)C(=O)Nc1ccc2ccccc2c1` (configuration not stated), the “activity change, negative = inhibition” value was 11.9%.

Take `COc1cc(C(=O)Nc2ccc(Nc3ccccc3)cc2)cc(OC)c1OC`: the Potency was 5.01 µM (active).

Turning to `CCOc1ccc(CN2CCN(Cc3ccc4cc(F)ccc4n3)CC2CCO)cc1` (configuration not stated), the Potency is 14.1 µM (active).

For `O=C(CCc1ccccc1)NNC(=O)c1ccccn1`, the Potency is 6.31 µM (active).

In the case of `CCOc1ccc(/C=N/OCC(=O)Nc2ccc(OCc3ccccc3)cc2)cc1OC`, the Potency was 3.55 µM (active).

Consider `O=C(/C=C/c1ccccc1Cl)c1ccccc(=O)c1O`, for which the Potency was 6.31 µM (active).

Take `O=C(NC(Cc1ccccc1)c1nc2ccccc2[nH]1)C1CC(=O)N(c2ccc3c(c2)OCCO3)C1` (configuration not stated): the Potency is 14.1 µM (active).

In the case of `O=C(CC1Sc2ccccc2NC1=O)OCc1cc(=O)oc2cc(O)ccc12` (configuration not stated), the Potency is 7.08 µM (active).

For the compound `Nc1cccc2c1C(=O)N(C(=O)/C=C/c1ccc(F)cc1)C2=O`, the “activity change, negative = inhibition” value was 9.14%.

As to `O=C(CN1C(=O)/C(=C/c2ccc(F)cc2)SC1=S)N1CCN(CCc2ccccn2)CC1`, the Potency was 15.8 µM (active).

Take `CCN(CC)S(=O)(=O)c1cccc(NC(=O)c2cc(-c3cccs3)nn2-c2ccccc2)c1`: the Potency was 12.6 µM (active).

As for `CCOC(=O)c1c(C)[nH]c(C(=O)Nc2cc(OCC)c(N3CCOCC3)cc2OCC)c1C`, the Potency was 2.51 µM (active).

For the compound `CC(=O)N1CN(C2CCCC2)Cc2c1sc1c2CCCC1`, the Potency is 6.31 µM (active).

Consider `CC[C@]1([C@H]2O[C@@H]([C@@H]3O[C@](O)(CO)[C@@H](C)C[C@H]3C)C[C@H]2C)CC[C@@H]([C@]2(C)CC[C@@]3(C[C@@H](O)[C@@H](C)[C@@H]([C@H](C)[C@H](OC)[C@H](C)C(=O)O)O3)O2)O1`, for which the Potency was 0.112 µM (active).

For the compound `CCC/C(=N\NC(=O)c1ccco1)c1ccc(Cl)s1`, the Potency is 12.6 µM (active).

Consider `Cc1ccc(NC2CCCN(C(=O)CSc3ccncc3)C2)cc1C` (configuration not stated), for which the Potency was 12.6 µM (active).

On to `COC(=O)c1ccc(Sc2nnnn2-c2ccccc2)c([N+](=O)[O-])c1`, for which the Potency is 12.6 µM (active).

Consider `O=C(c1ccco1)N1CCN(C2c3ccccc3-c3ccccc32)CC1`, for which the Potency is 12.6 µM (active).

Regarding `Cc1cc(-c2ccc(C(C)C)c(S(=O)(=O)NCc3ccco3)c2)on1`, the Potency was 14.1 µM (active).

On to `CCCSCCCNC(=O)c1ccccc1NC(=O)C1=CSCCO1`, for which the Potency was 12.6 µM (active).

In the case of `CCOC(=O)Nc1ccc2c(CNC(C)c3ccccc3OC)cc(=O)oc2c1` (configuration not stated), the Potency is 12.6 µM (active).

`Cc1cc(=O)n2nc(N3CCC(C(=O)NCc4ccc(Cl)cc4)CC3)sc2n1`: the Potency was 10 µM (active).

For the compound `COC(=O)C1=CN(Cc2ccc(F)cc2)C=C(C(=O)OC)C1c1ccc(O)c(OC)c1`, the Potency is 10 µM (active).

Regarding `O=C1C(Cl)=C(NC2CCCCC2)C(=O)N1c1ccc(Cl)cc1`, the Potency was 12.6 µM (active).

With `CC(CN1CCC(n2nccc2NC(=O)c2ccccc2Cl)CC1)c1ccccc1` (configuration not stated), the Potency is 10 µM (active).

Consider `COc1ccc(C2c3c(ncn(CCCN4CCOCC4)c3=N)Oc3ccc4ccccc4c32)cc1OC` (configuration not stated), for which the Potency is 2.24 µM (active).

Regarding `CCOc1cc(/C=C/c2cc(C(F)(F)F)[nH]c(=O)n2)ccc1O`, the Potency is 14.1 µM (active).

Consider `CCCc1c(NC(=O)Nc2ccc(F)cc2)cnn1-c1ccccc1`, for which the Potency was 11.2 µM (active).

Turning to `N=c1c2c3c(sc2ncn1Cc1ccccc1)CCCC3`, the “activity change, negative = inhibition” value was -12.3%.

As for `Cc1ccc(Cn2c(C)nc3c(c2=O)c2nc4ccccc4nc2n3Cc2ccco2)cc1`, the Potency was 5.01 µM (active).

As for `CS(=O)(=O)N1CCN(c2ccc(NC(=O)c3ccc([N+](=O)[O-])o3)cc2)CC1`, the Potency is 7.08 µM (active).

For the compound `COc1cccc(/C=N/NC(=O)c2nc(-c3ccccc3)cc(-c3ccccc3)n2)c1O`, the Potency was 7.94 µM (active).

As to `N#C/C(=C\c1ccccn1)c1ccccn1`, the Potency is 11.2 µM (active).

With `N#CC1=C(N)Oc2n[nH]c(-c3cccnc3)c2C1c1ccc([N+](=O)[O-])o1` (configuration not stated), the Potency is 15.8 µM (active).

As to `COc1ccc(NC(=O)c2c(-c3c(Cl)cccc3Cl)noc2C)c(OC)c1`, the Potency is 2.24 µM (active).

Turning to `CC1CCN(CCCNS(=O)(=O)c2cc(Br)cc3c2N(C(=O)C2CC2)CC3)CC1`, the Potency is 12.6 µM (active).

Regarding `COc1cc(OC)cc(C(=O)Nc2ccc3c(c2)CCCN3C(=O)c2cccs2)c1`, the Potency was 11.2 µM (active).

Regarding `CCCSc1sc(C(=O)OC)c(-c2cccs2)c1C#N`, the “activity change, negative = inhibition” value was -103%.

For `CCC(=O)Nc1cccc(C(=O)/C=C/c2cc(Br)ccc2OC)c1`, the Potency is 7.94 µM (active).

On to `COCCNC(=O)c1cccc(OC2CCN(Cc3ccc(C(C)C)cc3)CC2)c1`, for which the Potency is 11.2 µM (active).

As for `CC(=O)c1c(C)cc(C)c(CSc2nc(C)cc(=O)[nH]2)c1C`, the “activity change, negative = inhibition” value is -38.6%.

For `O=C(NCc1ccc2[nH]c3c(c2c1)CCCC3)c1ccc(S(=O)(=O)N2CCCC2)cc1`, the Potency was 12.6 µM (active).

As for `COc1ccc(CSC2=NCCN2)cc1Br`, the Potency was 12.6 µM (active).

With `COc1ccc(CN2C(=O)c3ccccc3C2C(=O)NC2CCC(C)CC2)c(OC)c1` (configuration not stated), the Potency was 7.08 µM (active).

In the case of `COC(=O)C(=C/C(C)=C/c1cccs1)C(=O)OC`, the Potency was 12.6 µM (active).

On to `C=CCn1c(C)cc(C2=NNC(=NCc3ccccc3)SC2)c1C`, for which the Potency is 14.1 µM (active).

With `O=[N+]([O-])c1ccc(C[n+]2cccc3c4ccccc4ccc32)cc1`, the Potency is 0.126 µM (active).

As for `CCOC(=O)c1c(NC(=O)CSc2c[nH]c3ccccc23)sc2c1CCCC2`, the Potency is 12.6 µM (active).

Take `CCN1CCC(Nc2ccnc3cc(Cl)ccc23)CC1`: the Potency was 0.158 µM (active).

With `Cc1ccc(CS(=O)(=O)Cc2ccc(C(=O)NC3CCCC3)o2)cc1`, the Potency is 10 µM (active).

As for `C#CCn1c(S(=O)(=O)Cc2ccc(C)cc2)nc(-c2ccccc2)c1-c1ccccc1`, the Potency is 12.6 µM (active).

On to `O=C(c1ccccc1Br)N1CCN(c2ccccn2)CC1`, for which the “activity change, negative = inhibition” value was -19.7%.

In the case of `CCCn1c(=NC(=O)CCS(=O)(=O)c2ccccc2)sc2cc(S(N)(=O)=O)ccc21`, the Potency was 12.6 µM (active).

As to `CCOc1ccc(/C=C/C(=O)NCCc2ccc(OC)c(OC)c2)cc1`, the Potency was 15.8 µM (active).

For the compound `CCOC(=O)C1CCCN(Cc2ccc(OCc3ccccc3)c(OC)c2)C1` (configuration not stated), the Potency is 10 µM (active).

On to `CC(C)N=C(NS(=O)(=O)c1ccccc1)C(Cl)(Cl)Cl`, for which the Potency was 4.47 µM (active).

For the compound `Nc1nc(SCC(=O)NCC2CCCO2)[nH]c(=O)c1NC(=O)c1ccc(F)c(F)c1` (configuration not stated), the Potency is 7.94 µM (active).

Turning to `CCOc1ccc2c(c1)C(N(CCN1CCOCC1)C(=O)Nc1ccccc1)CC(C)(C)O2` (configuration not stated), the Potency is 10 µM (active).

As for `COc1ccc(-n2c(C)cc(C(=O)Cn3c(NCCO)nc4ccccc43)c2C)cc1`, the Potency was 10 µM (active).

With `CCOc1ccc(N(C)C(=O)CCc2nnc3ccc(N4CCCCC4)nn23)cc1`, the Potency is 7.94 µM (active).

Consider `O=S(=O)(c1ccc(OCC(O)CN2CCN(c3ccc(F)cc3)CC2)cc1)N1CCOCC1` (configuration not stated), for which the Potency is 12.6 µM (active).

Consider `O=C1CS/C(=N/N=C\c2ccn[nH]2)N1`, for which the Potency is 10 µM (active).

As to `CC1=NNC(=O)/C1=C\c1cn(-c2ccccc2)nc1-c1cccs1`, the Potency is 5.62 µM (active).

For `Cc1cccc(C)c1NC(=O)C(=O)c1cn(C)c2ccccc12`, the Potency was 15.8 µM (active).

In the case of `C/C(=C\C(=O)c1ccncc1)Nc1ccccc1O`, the Potency is 15.8 µM (active).

Regarding `COc1ccc(NC2=C(NC(C)=O)C(=O)c3ccccc3C2=O)cc1`, the Potency was 3.16 µM (active).

On to `O=C(c1cccc(S(=O)(=O)N2CCc3ccccc32)c1)N1CCN(c2ccccc2)CC1`, for which the Potency was 11.2 µM (active).

`O=C(/C=C/c1cccnc1)c1ccc(O)cc1`: the Potency is 11.2 µM (active).

On to `O=C(COc1ccc(Cl)cc1)NCc1nnc2c3ccccc3c(-c3ccccc3)nn12`, for which the Potency is 12.6 µM (active).

`Cc1cc(C)n(CC(O)COc2ccccc2)n1` (configuration not stated): the Potency was 0.891 µM (active).

`CCCCC1(c2ccc(F)cc2)NC(=O)N(CC(=O)N2CCN(C(=O)c3ccco3)CC2)C1=O` (configuration not stated): the Potency was 12.6 µM (active).

In the case of `CSCCn1c(C(C)(C)C)cc(C(=O)O)c1C`, the “activity change, negative = inhibition” value is 17%.

Take `C#CC[N+]1(CC#Cc2ccc(C#CC[N+]3(CC#C)CCOCC3)cc2)CCOCC1`: the Potency is 5.62 µM (active).

As for `CC(C)(C)c1nc(SCC(=O)Nc2nc3c(s2)CCCC3)c2ccccc2n1`, the Potency was 2 µM (active).
